Source: the supplement of paper PMC4466140

Target: ScBbc1
Experiment: SPOT peptide array binding signal intensity (averaged, normalized) (arbitrary units (background-subtracted, floor 0; scale differs between SH3 domains)); higher = stronger binding of the SH3 domain to the peptide
Procedure, shortened: (§1)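 To measure binding, SH3 domains from four yeast species were fused to GST, expressed in E. coli BL21(DE3) and purified on glutathione Sepharose. Each domain was incubated at 10 μg/ml overnight at 4°C on cellulose membranes with synthetic 15-mer peptides whose cysteines were replaced by serines. Anti-GST antibody, an HRP anti-mouse secondary and luminol were used for detection, and images were quantified with Genespotter. Reported binding signal is normalized, background-subtracted spot intensity averaged over replicates, in arbitrary units that differ between domains.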

Row | Binder | SPOT peptide array binding signal intensity
1 | RRSKSLPTTPGIRSG | 19.2

Target: ScBem1-D1
Experiment: as above
Procedure, shortened: as §1

Row | Binder | SPOT peptide array binding signal intensity
2 | RRSKSLPTTPGIRSG | 54

Target: ScBzz1-D1
Experiment: as above
Procedure, shortened: as §1

Row | Binder | SPOT peptide array binding signal intensity
3 | RRSKSLPTTPGIRSG | 25

Target: ScBzz1-D2
Experiment: as above
Procedure, shortened: as §1

Row | Binder | SPOT peptide array binding signal intensity
4 | RRSKSLPTTPGIRSG | 27

Target: ScCyk3
Experiment: as above
Procedure, shortened: as §1

Row | Binder | SPOT peptide array binding signal intensity
5 | RRSKSLPTTPGIRSG | 96

Target: ScFus1
Experiment: as above
Procedure, shortened: as §1

Row | Binder | SPOT peptide array binding signal intensity
6 | RRSKSLPTTPGIRSG | 163

Target: ScHof1
Experiment: as above
Procedure, shortened: as §1

Row | Binder | SPOT peptide array binding signal intensity
7 | RRSKSLPTTPGIRSG | 1.25

Target: ScHse1
Experiment: as above
Procedure, shortened: as §1

Row | Binder | SPOT peptide array binding signal intensity
8 | RRSKSLPTTPGIRSG | 1360

Target: ScLsb1
Experiment: as above
Procedure, shortened: as §1

Row | Binder | SPOT peptide array binding signal intensity
9 | RRSKSLPTTPGIRSG | 77

Target: ScLsb2
Experiment: as above
Procedure, shortened: as §1

Row | Binder | SPOT peptide array binding signal intensity
10 | RRSKSLPTTPGIRSG | 6

Target: ScLsb3
Experiment: as above
Procedure, shortened: as §1

Row | Binder | SPOT peptide array binding signal intensity
11 | RRSKSLPTTPGIRSG | 444

Target: ScLsb4
Experiment: as above
Procedure, shortened: as §1

Row | Binder | SPOT peptide array binding signal intensity
12 | RRSKSLPTTPGIRSG | 21

Target: ScMyo3
Experiment: as above
Procedure, shortened: as §1

Row | Binder | SPOT peptide array binding signal intensity
13 | RRSKSLPTTPGIRSG | 6.5

Target: ScMyo5
Experiment: as above
Procedure, shortened: as §1

Row | Binder | SPOT peptide array binding signal intensity
14 | RRSKSLPTTPGIRSG | ≤ 0

Target: ScNbp2
Experiment: as above
Procedure, shortened: as §1

Row | Binder | SPOT peptide array binding signal intensity
15 | RRSKSLPTTPGIRSG | 203

Target: ScPex13
Experiment: as above
Procedure, shortened: as §1

Row | Binder | SPOT peptide array binding signal intensity
16 | RRSKSLPTTPGIRSG | 23.2

Target: ScRvs167
Experiment: as above
Procedure, shortened: as §1

Row | Binder | SPOT peptide array binding signal intensity
17 | RRSKSLPTTPGIRSG | 18.7

Target: ScSho1
Experiment: as above
Procedure, shortened: as §1

Row | Binder | SPOT peptide array binding signal intensity
18 | RRSKSLPTTPGIRSG | 5840

Target: ScSla1-D1-D2
Experiment: as above
Procedure, shortened: as §1

Row | Binder | SPOT peptide array binding signal intensity
19 | RRSKSLPTTPGIRSG | 4460

Target: ScSla1-D3
Experiment: as above
Procedure, shortened: as §1

Row | Binder | SPOT peptide array binding signal intensity
20 | RRSKSLPTTPGIRSG | 70.5

Target: SpAbp1-D1
Experiment: as above
Procedure, shortened: as §1

Row | Binder | SPOT peptide array binding signal intensity
21 | RRSKSLPTTPGIRSG | 2040

Target: SpBbc1
Experiment: as above
Procedure, shortened: as §1

Row | Binder | SPOT peptide array binding signal intensity
22 | RRSKSLPTTPGIRSG | 6.5

Target: SpBzz1-D1
Experiment: as above
Procedure, shortened: as §1

Row | Binder | SPOT peptide array binding signal intensity
23 | RRSKSLPTTPGIRSG | 226

Target: SpBzz1-D2
Experiment: as above
Procedure, shortened: as §1

Row | Binder | SPOT peptide array binding signal intensity
24 | RRSKSLPTTPGIRSG | 0.5

Target: SpCyk3
Experiment: as above
Procedure, shortened: as §1

Row | Binder | SPOT peptide array binding signal intensity
25 | RRSKSLPTTPGIRSG | 5

Target: SpHof1
Experiment: as above
Procedure, shortened: as §1

Row | Binder | SPOT peptide array binding signal intensity
26 | RRSKSLPTTPGIRSG | 2630

Target: SpHof1-2
Experiment: as above
Procedure, shortened: as §1

Row | Binder | SPOT peptide array binding signal intensity
27 | RRSKSLPTTPGIRSG | 3020

Target: SpHof1-3
Experiment: as above
Procedure, shortened: as §1

Row | Binder | SPOT peptide array binding signal intensity
28 | RRSKSLPTTPGIRSG | 1440

Target: SpHse1
Experiment: as above
Procedure, shortened: as §1

Row | Binder | SPOT peptide array binding signal intensity
29 | RRSKSLPTTPGIRSG | 356

Target: SpLsb1
Experiment: as above
Procedure, shortened: as §1

Row | Binder | SPOT peptide array binding signal intensity
30 | RRSKSLPTTPGIRSG | 0.5

Target: SpLsb4
Experiment: as above
Procedure, shortened: as §1

Row | Binder | SPOT peptide array binding signal intensity
31 | RRSKSLPTTPGIRSG | 574

Target: SpMyo1
Experiment: as above
Procedure, shortened: as §1

Row | Binder | SPOT peptide array binding signal intensity
32 | RRSKSLPTTPGIRSG | 15.2

Target: SpNbp2
Experiment: as above
Procedure, shortened: as §1

Row | Binder | SPOT peptide array binding signal intensity
33 | RRSKSLPTTPGIRSG | 506

Target: SpPex13
Experiment: as above
Procedure, shortened: as §1

Row | Binder | SPOT peptide array binding signal intensity
34 | RRSKSLPTTPGIRSG | 8.5

Target: SpRvs167
Experiment: as above
Procedure, shortened: as §1

Row | Binder | SPOT peptide array binding signal intensity
35 | RRSKSLPTTPGIRSG | 72.5

Target: SpSla1-D1-D2
Experiment: as above
Procedure, shortened: as §1

Row | Binder | SPOT peptide array binding signal intensity
36 | RRSKSLPTTPGIRSG | 1620

Target: SpSla1-D3
Experiment: as above
Procedure, shortened: as §1

Row | Binder | SPOT peptide array binding signal intensity
37 | RRSKSLPTTPGIRSG | 15
